This note sets out measurements from PubChem BioAssay (NCATS).

Structures are written as SMILES. “And” between values parts separate entries of the source, which are not always exact repeats. Equal values may be shown once. Inconclusive results are not listed. The source made the active and inactive calls. Unless noted, calls come from the whole dose curve; as a rule, active = well fitted curve in the direction sought with a large enough effect; inconclusive = small, poorly fitted or top-dose-only effect, or another doubt; inactive = no such curve, though single readings can be large; an effect the other way counts as inactive or inconclusive.

In assay [1] the target is Cytochrome P450 1A2 (Homo sapiens) (UniProt P05177). Briefly: p450-cyp1a2 (AID 410; calls by dose curve; note: potency is the fitted concentration of half-maximal effect). The gist of the method: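 Human CYP1A2 (20nM) demethylated Luciferin-ME at its Km (100uM) in 100mM KPO4. After 10 min compound preincubation, NADPH regeneration ran the reaction 60 min at room temperature. Luciferin was read by luminescence, normalized to 57 uM furafylline.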
Chain of Cytochrome P450 1A2 (Homo sapiens) (P05177 whole entry, looked up): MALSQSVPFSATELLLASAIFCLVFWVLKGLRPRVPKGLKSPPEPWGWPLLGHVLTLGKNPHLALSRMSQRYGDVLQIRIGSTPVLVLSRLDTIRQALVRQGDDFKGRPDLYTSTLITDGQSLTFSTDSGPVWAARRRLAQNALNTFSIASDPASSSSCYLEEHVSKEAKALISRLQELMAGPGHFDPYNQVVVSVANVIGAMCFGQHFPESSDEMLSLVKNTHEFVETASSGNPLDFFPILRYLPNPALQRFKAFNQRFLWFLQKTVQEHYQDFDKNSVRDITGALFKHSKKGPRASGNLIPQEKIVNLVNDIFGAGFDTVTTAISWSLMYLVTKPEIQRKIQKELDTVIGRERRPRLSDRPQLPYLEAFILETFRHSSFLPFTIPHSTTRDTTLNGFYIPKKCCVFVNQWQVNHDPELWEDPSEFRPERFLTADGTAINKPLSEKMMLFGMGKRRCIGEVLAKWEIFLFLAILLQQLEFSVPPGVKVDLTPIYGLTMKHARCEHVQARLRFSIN
Assay [2] deals with Glucocorticoid receptor (Homo sapiens) (UniProt P04150). Briefly: GR-GFP Redistribution (AID 450;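 active = compounds whose dose series gives a full or clear partial fitted curve of increased nuclear translocation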; note: potency is the fitted concentration of half-maximal effect). As to conditions: U2OS GR-GFP nuclear translocation, laser cytometry, 2 h.
Chain of Glucocorticoid receptor (Homo sapiens) (P04150 whole entry, looked up): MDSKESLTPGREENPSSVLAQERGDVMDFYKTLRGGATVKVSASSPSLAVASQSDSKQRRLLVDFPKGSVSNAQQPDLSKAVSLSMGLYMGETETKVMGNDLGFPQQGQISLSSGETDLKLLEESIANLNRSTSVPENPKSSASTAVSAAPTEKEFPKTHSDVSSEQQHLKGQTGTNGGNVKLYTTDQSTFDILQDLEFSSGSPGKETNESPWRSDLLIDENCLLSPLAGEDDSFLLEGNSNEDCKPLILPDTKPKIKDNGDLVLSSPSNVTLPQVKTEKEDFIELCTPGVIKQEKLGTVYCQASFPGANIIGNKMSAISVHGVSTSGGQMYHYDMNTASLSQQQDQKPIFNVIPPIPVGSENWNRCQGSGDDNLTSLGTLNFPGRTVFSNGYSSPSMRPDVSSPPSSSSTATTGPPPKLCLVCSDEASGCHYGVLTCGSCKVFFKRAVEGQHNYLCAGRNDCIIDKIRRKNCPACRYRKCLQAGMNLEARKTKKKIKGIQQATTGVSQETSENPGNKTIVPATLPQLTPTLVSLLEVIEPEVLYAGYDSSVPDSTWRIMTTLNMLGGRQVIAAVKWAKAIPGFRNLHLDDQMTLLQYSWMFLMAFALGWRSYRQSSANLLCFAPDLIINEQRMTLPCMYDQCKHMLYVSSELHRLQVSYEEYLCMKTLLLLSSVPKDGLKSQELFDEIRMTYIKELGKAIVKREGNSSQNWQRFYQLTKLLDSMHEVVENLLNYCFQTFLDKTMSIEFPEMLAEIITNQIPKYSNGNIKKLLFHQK
For assay [3] the target is unchanged. Briefly: GR-EFC Redistribution (AID 451; calls by dose curve; note: potency is the fitted concentration of half-maximal effect). The conditions noted are these: CHO-K1 GR-EFC translocation, beta-gal luminescence, 2 h. The gist of the method:
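CHO-K1 cells stably expressing nuclear-localized β-gal enzyme acceptor and GR fused C-terminally to the enzyme donor fragment; ligand-driven nuclear translocation restores β-gal by complementation. Compounds titrated up to 46 uM final, 2 h at 37 °C; luminescence read.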

The target in assay [4] is Mitogen-activated protein kinase 10 (Mus musculus) (UniProt Q61831). Briefly: JNK3 AlphaScreen Assay (AID 530; active = well fitted curve in either direction with a large enough effect, not every such curve was filed as active;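 note: kinase came from lysate of stimulated human HepG2 cells; signal reports phosphorylation of biotinylated GST-cJun 1-79 at Ser73 with 10 µM ATP; % is set by controls: 0 for no effect and ±100 for the full control effect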). The gist of the method:
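JNK3 came from HepG2 lysates pre-activated with IL-1beta and TNF-alpha and phosphorylated biotinylated GST-cJun (1-79) at 10 uM ATP, pH 7.6, room temperature. Compounds were titrated. AlphaScreen signal used anti-phospho-cJun (Ser73) antibody.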
In general terms: Alpha assays give light when donor and acceptor beads are brought close together.

The target in assay [5] is Cytochrome P450 2C9 (Homo sapiens) (UniProt P11712). The assay is described as follows: qHTS Assay for Inhibitors and Substrates of Cytochrome P450 2C9 (AID 883). Note: potency is the fitted concentration of half-maximal effect; nearly all actives have a fitted effect of over 60% in size. The method in brief:
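CYP2C9 deoxyluciferin hydroxylation, 37C, 60 min with NADPH regeneration; 10nM enzyme, 100uM Luciferin-H (KM). Glo detection reagent stopped reaction; luminescence normalized to sulphaphenazole (57uM) full inhibition.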

In assay [6] the target is Cytochrome P450 3A4 (Homo sapiens) (UniProt P08684). The assay is described as follows: qHTS Assay for Inhibitors and Substrates of Cytochrome P450 3A4 (AID 884). Note: potency is the fitted concentration of half-maximal effect; nearly all actives have a fitted effect of over 50% in size. The method in brief:
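20 nM human CYP3A4 with 25 uM Luciferin-PPXE (at KM) in 200 mM KPO4, preincubated 10 min with compound; NADPH regeneration started a 60 min RT reaction. Luciferin detected by luminescence, normalized to 57 uM ketoconazole as full inhibition.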
(In general: In qHTS, concentration-response curves come from the screen itself.)

Assay [7] has the same target. Briefly: qHTS Assay for Activators of Cytochrome P450 3A4 (AID 885). Note: nearly all actives have a fitted effect of over 65% in size. The method in brief:
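Human CYP3A4 (20 nM) with Luciferin-PPXE at 25 uM (its KM) in 200 mM KPO4; 10 min compound preincubation, then NADPH regeneration and 60 min reaction at RT. Luciferin read by luminescence; normalized to 57 uM ketoconazole full inhibition.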

Assay [8] concerns the target Cytochrome P450 2C19 (Homo sapiens) (UniProt P33261). The assay is described as follows: qHTS Assay for Inhibitors and Substrates of Cytochrome P450 2C19 (AID 899). Note: potency is the fitted concentration of half-maximal effect; nearly all actives have a fitted effect of over 60% in size. The method in brief:
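In 50mM KPO4, the reaction held 5nM enzyme and KM-level (10uM) Luciferin-H EGE; it ran 60 min at 37C after NADPH regeneration and a 10 min compound preincubation. Luminescence values were scaled to 57uM ketoconazole as complete inhibition.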

Assay [9] can be described thus: qHTS Assay for Lipid Storage Modulators (AID 1519; calls by dose curve; for activity change, negative = inhibition: % is set by controls: 0 for no effect and ±100 for the full control effect). As to conditions: Drosophila S3 cells, BODIPY lipid droplet/cell ratio, laser cytometry, cells loaded with oleic acid; for activity change, negative = inhibition: at 57.5 µM (top of the series). The method in brief:
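Cells seeded at 5,000 per well were treated with compounds over a concentration series and loaded with oleic acid (400 uM, as added). Lipid droplet fluorescence (488 nm excitation, 500-530 nm channel) was read by laser-scanning cytometry and normalized to 20 uM Triacsin C.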

For assay [10], the target named is Ubiquitin carboxyl-terminal hydrolase 1 (Homo sapiens) (UniProt O94782). The assay is described as follows: Inhibitors of USP1/UAF1: Pilot qHTS (AID 504865).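 Note: rhodamine fluorescence freed from ubiquitin-rhodamine substrate followed over time; top concentration of the series differs between compounds; % is set by controls: 0 for no effect and ±100 for the full control effect; nearly all actives have a fitted effect of over 35% in size.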 The method in brief:
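USP1/UAF1 complex (1nM) preincubated with compound 15 min at room temperature, then Ub-Rho substrate (150nM final) added. Fluorescence read kinetically at 480/540 nm, 6 reads every 60 seconds. Buffer: 50mM HEPES pH 7.8, 0.5mM EDTA, 0.1 mg/ml BSA, 1mM TCEP, 0.01% Tween-20.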

The target in assay [11] is DNA dC->dU-editing enzyme APOBEC-3G (Homo sapiens) (UniProt Q9HC16). Briefly: qHTS for inhibitors of Vif-A3G interactions: Validation (AID 588379). Note: 0% is about no effect. The method in brief: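 HeLa cells stably expressing Vif and A3G-eYFP, 700 cells/well, incubated overnight at 37 deg C, then exposed to compound overnight at 37 deg C. Inhibition of Vif-mediated degradation read as increased yellow fluorescence (Ex 488/Em 500-530) by laser-scanning cytometry.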
Chain of DNA dC->dU-editing enzyme APOBEC-3G (Homo sapiens) (Q9HC16 whole entry, looked up): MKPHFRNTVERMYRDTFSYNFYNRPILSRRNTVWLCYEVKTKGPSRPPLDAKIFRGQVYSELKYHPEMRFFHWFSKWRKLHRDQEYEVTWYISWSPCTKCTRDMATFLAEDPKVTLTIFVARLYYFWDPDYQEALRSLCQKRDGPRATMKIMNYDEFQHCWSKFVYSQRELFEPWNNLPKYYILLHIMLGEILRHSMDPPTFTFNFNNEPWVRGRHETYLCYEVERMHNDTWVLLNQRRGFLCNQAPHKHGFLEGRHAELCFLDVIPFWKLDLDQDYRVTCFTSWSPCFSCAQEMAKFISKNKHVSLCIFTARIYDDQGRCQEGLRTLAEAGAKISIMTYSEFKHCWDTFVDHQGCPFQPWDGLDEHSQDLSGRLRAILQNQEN

Assay [12] concerns Zika virus NS2B-NS3 protease. Briefly: Primary screen GU AMC qHTS for Zika virus inhibitors (AID 1347154).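 Note: 0% = no-inhibitor control and -100% = no-enzyme control; nearly all actives have a fitted effect of over 70% in size.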 The gist of the method: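 Unlinked Zika NS2B hydrophilic domain/NS3 protease domain noncovalent complex (25 nM final) in 10 mM Tris-HCl pH 8.0, 0.01% Tween 20, with AMC peptide substrate. Fluorescence (ex 340, em 450 nm) change over 15 min, room temperature; percent inhibition fitted to 4-parameter Hill equation.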

Assay [13] is described as follows: Counterscreen qHTS for small molecule stabilizers of the endoplasmic reticulum resident proteome: GLuc-NoTag assay (AID 1508627).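 Note: SH-SY5Y cells given compound then 100 nM thapsigargin to empty ER calcium; 0% = thapsigargin alone and -100% = DMSO vehicle control.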 The method in brief:
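SH-SY5Y cells stably expressing constitutively secreted GLuc (no SERCaMP tag) were pre-incubated 5 h, treated with compound for 19 h, then 100 nM thapsigargin for 4 h at 37C; medium GLuc read by coelenterazine luminescence.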

For assay [14], the target named is 3',5'-cyclic-AMP phosphodiesterase 4B (Homo sapiens) (UniProt Q07343). Briefly: qHTS Assay for Inhibitors of PDE-IV (AID 607; active = well fitted activation curve with a large enough effect in the main read-out, with a control signal flat, not every such curve was filed as active; note: % of control where 0% means no effect). The method in brief: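 HEK293 ACTOne cells with CNG channel (1000/well), endogenous PDE4; membrane potential dye, compounds up to 22.9 uM final. Fluorescence Ex 535/Em 590; RO 20-1724 (100 uM final) as reference.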
Chain of 3',5'-cyclic-AMP phosphodiesterase 4B (Homo sapiens) (Q07343 whole entry, looked up): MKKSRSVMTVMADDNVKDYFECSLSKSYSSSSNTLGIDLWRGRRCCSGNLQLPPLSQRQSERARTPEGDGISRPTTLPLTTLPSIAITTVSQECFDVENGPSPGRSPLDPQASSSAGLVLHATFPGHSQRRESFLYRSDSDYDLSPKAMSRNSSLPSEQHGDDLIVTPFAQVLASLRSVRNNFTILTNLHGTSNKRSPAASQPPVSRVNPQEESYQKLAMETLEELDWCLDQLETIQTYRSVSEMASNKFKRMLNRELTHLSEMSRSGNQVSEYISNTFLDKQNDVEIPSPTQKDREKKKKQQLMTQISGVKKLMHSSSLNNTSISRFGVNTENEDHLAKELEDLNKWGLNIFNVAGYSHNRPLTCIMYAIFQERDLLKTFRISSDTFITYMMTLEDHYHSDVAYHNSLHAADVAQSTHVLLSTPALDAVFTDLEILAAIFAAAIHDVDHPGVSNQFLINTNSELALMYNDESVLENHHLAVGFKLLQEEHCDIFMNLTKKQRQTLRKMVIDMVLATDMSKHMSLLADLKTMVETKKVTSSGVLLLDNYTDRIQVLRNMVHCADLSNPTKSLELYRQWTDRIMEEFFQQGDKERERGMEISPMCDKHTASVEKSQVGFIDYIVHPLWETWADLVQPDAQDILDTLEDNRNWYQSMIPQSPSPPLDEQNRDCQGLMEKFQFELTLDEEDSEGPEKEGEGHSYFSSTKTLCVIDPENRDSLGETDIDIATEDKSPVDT
Assay [15] in a line: Confirmation and Secondary Assay for Modulators of Hemoglobin Beta Chain Splicing at IVS2 654 locus (AID 910).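 Note: per-well total GFP intensity by laser scanning cytometry after 2-day treatment; % of control where 0% means no effect.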 The method in brief:
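HeLa cells stably carrying EGFP interrupted by mutant beta-globin IVS2-654 intron (CMV-driven) were treated with compound for 2 days at 37C; corrected splicing was scored as total peak GFP intensity per well (488 nm excitation, 500-520 nm emission).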

The nature of assay [16]: Confirmation and Secondary Assay for Modulators of Hemoglobin Beta Chain Splicing at IVS2 705 locus (AID 930).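 Note: HeLa cells stably expressing the EGFP-705 splicing reporter; % of control where 0% means no effect.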 The method in brief: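 HeLa cells stably carrying EGFP interrupted by mutant beta-globin IVS2-705 intron (CMV-driven) were seeded at 500 cells/well, treated next day with compound for 2 days at 37C; corrected splicing restores EGFP, read as total peak GFP intensity per well.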

The nature of assay [17]: Cell Viability qHTS for small molecule stabilizers of the endoplasmic reticulum resident proteome (AID 1508629).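 Note: human SH-SY5Y neuroblastoma cells carrying the GLuc-SERCaMP reporter; compound exposure about 46 h in total before the viability read; % is set by controls: 0 for no effect and ±100 for the full control effect.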 As to conditions: cell viability counter-screen, 100 nM thapsigargin for final 4 h.
Where [18] appears, read: measured here: cell count channel max response.
[19] abbreviates: measured here: lipid channel max response.

Chain of Cytochrome P450 3A4 (Homo sapiens) (P08684 whole entry, looked up): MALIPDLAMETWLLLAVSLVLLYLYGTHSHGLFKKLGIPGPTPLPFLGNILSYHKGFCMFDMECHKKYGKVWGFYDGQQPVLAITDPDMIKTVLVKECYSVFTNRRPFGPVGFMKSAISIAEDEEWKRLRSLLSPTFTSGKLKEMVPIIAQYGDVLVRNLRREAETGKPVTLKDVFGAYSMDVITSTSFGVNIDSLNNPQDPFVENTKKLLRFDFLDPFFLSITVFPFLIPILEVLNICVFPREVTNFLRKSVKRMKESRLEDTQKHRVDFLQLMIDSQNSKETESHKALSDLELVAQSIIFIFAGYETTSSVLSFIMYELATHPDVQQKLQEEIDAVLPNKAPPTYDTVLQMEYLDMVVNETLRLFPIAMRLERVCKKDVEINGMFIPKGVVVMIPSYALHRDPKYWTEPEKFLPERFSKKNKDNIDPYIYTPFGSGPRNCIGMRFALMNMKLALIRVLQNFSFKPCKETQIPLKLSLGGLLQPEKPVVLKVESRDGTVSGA
Chain of Ubiquitin carboxyl-terminal hydrolase 1 (Homo sapiens) (O94782 whole entry, looked up): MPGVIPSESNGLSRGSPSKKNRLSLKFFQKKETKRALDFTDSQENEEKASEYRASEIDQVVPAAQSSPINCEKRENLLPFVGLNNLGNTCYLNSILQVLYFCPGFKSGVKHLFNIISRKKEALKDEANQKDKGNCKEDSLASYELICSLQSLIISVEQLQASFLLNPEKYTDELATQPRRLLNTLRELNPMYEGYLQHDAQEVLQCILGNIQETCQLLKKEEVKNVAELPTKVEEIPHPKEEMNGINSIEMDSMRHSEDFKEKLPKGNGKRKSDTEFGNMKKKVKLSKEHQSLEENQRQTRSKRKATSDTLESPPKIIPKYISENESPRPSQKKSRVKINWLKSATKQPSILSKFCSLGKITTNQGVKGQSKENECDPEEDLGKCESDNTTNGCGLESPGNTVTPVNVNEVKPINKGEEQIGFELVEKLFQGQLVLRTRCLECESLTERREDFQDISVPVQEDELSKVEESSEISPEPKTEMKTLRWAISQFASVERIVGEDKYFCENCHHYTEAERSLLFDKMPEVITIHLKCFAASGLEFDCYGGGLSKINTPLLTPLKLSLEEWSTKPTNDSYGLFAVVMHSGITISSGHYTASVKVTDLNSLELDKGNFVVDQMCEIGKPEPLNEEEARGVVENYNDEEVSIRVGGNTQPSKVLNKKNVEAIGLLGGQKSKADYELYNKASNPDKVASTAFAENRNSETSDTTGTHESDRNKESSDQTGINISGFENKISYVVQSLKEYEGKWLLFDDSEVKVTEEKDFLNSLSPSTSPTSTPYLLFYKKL
Chain of Cytochrome P450 2C19 (Homo sapiens) (P33261 whole entry, looked up): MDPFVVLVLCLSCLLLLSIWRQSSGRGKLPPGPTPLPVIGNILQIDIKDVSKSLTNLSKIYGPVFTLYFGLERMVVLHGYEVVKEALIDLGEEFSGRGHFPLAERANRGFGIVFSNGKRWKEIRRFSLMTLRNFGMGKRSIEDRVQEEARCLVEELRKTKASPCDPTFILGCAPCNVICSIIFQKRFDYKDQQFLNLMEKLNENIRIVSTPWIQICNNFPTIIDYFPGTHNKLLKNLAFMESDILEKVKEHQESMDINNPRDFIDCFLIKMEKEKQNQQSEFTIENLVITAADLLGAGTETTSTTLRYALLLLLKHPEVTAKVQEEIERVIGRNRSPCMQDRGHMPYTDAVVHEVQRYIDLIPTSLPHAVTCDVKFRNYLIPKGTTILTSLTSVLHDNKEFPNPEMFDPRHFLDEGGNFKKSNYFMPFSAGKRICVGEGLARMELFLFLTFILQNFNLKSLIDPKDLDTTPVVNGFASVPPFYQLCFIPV
Chain of Cytochrome P450 2C9 (Homo sapiens) (P11712 whole entry, looked up): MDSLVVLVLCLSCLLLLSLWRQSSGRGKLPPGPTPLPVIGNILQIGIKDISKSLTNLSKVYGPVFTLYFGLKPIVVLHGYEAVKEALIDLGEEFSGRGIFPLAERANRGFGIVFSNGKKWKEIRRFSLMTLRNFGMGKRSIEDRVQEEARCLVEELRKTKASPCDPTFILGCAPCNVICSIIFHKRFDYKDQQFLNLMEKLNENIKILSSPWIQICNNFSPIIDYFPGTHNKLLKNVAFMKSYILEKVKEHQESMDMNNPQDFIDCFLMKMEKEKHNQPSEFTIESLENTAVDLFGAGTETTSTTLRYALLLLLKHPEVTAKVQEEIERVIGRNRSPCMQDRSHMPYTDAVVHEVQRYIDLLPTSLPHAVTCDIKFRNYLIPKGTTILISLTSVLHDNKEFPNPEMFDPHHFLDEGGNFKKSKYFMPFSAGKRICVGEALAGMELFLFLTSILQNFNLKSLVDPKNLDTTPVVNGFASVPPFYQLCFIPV

For `C=C[C@@]1(C)CC(=O)[C@@]2(O)[C@@]3(C)[C@@H](O)CCC(C)(C)[C@@H]3[C@H](OC(=O)CCN(C)C)[C@H](OC(C)=O)[C@@]2(C)O1`, the Potency entry in assay [1], in assay [4], in assay [7], in assay [10], in assay [11] and in [12] was “inactive” throughout. In addition, the Potency result in [13] is “inactive”. The Potency was > 46 µM (inactive) in assay [2]; > 46 µM (inactive) in assay [3]; 0.126 µM (active) in assay [5]; 2.51 µM (active) in [6]; 0.251 µM (active) in assay [8]. For the same molecule, in assay [9], the activity change, negative = inhibition was -1.7% (inactive). Moreover, the max response in assay [9] (setting [18]) is -14.6%; in assay [9] (setting [19]), -17.4%.

For `NCCOB(c1ccccc1)c1ccccc1`, the Potency in [1] was 15.8 µM (active); in [2], > 46 µM (inactive); in [3], > 46 µM (inactive). Also, the Potency result in assay [4], in assay [14], in [7], in assay [10], in assay [11] and in [12] was “inactive” throughout. The Potency result in [13] was “inactive”. Moreover, the result in assay [15] and in [16] was inactive. Moreover, the activity change, negative = inhibition in assay [9] was -7.96% (inactive) and -2.88% (inactive). Also, the max response in assay [9] (setting [18]) was -4.57% and 13.6%; in assay [9] (setting [19]), -11.1% and 11.6%; in [17] it was 2.88% (inactive).
